Data as given in PubChem BioAssay AID1159580 (chemical genetic matrix, 2015).
Several values for one entry are separate records, joined by “and”; a condition that tells them apart may be missing. Equal entries are not always repeated. Out of some 5,500 compounds screened, about 2,000 (36%) were called active. About 18% were inconclusive and are not listed. Cut-off read from the data, not from the text of the source: active = normalized growth mostly below about 0.91 (no sharp cut-off); inconclusive = no clear call, values can overlap the other calls; inactive = mostly above about 0.92. The list shows a part of the results.

Assay: chemical genetic growth profiling, strain panel (AID 1159580);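 note: tested at 20 µM; growth read once vehicle control cultures reached saturation at 30 °C; 1 = growth at the plate median or of vehicle wells; lower values mean less growth of the strain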
Conditions: S. cerevisiae deletion strains, growth OD

Measured: normalized growth

COc1nc(NC(C)C)nc(NC(C)C)n1
inactive: locus YAL013W, strain DEP1, stronger effect = lower value 1.01 | locus YAL021C, strain ccr4, stronger effect = lower value 0.991 | locus YAL026C, strain drs2, stronger effect = lower value 1.04 | locus YAL030W, strain snc1, stronger effect = lower value 1.02 | locus YBL061C, strain skt5, stronger effect = lower value 1.03 | locus YBR009C, strain hhf1, stronger effect = lower value 1.06 | locus YBR021W, strain FUR4, stronger effect = lower value 1.04 | locus YBR023C, strain chs3, stronger effect = lower value 1.03 | locus YBR171W, strain sec66, stronger effect = lower value 1.02 | locus YBR229C, strain ROT2, stronger effect = lower value 0.999 | locus YBR231C, strain swc5, stronger effect = lower value 1.02 | locus YBR279W, strain paf1, stronger effect = lower value 1.01 | locus YCL011C, strain gbp2, stronger effect = lower value 1.02 | locus YCL016C, strain dcc1, stronger effect = lower value 1.01 | locus YCL029C, strain bik1, stronger effect = lower value 1.02 | locus YCL069W, strain vba3, stronger effect = lower value 1.01 | locus YCR088W, strain abp1, stronger effect = lower value 1.02 | locus YDL005C, strain med2, stronger effect = lower value 1.02 | locus YDL035C, strain GPR1, stronger effect = lower value 1.02 | locus YDL040C, strain nat1, stronger effect = lower value 1 | locus YDL074C, strain BRE1, stronger effect = lower value 1.05 | locus YDL101C, strain DUN1, stronger effect = lower value 1.02 | locus YDL134C, strain PPH21, stronger effect = lower value 1 | locus YDL185W, strain tfp1, stronger effect = lower value 1.03 | locus YDL192W, strain arf1, stronger effect = lower value 1.03 | locus YDR001C, strain nth1, stronger effect = lower value 1.02 | locus YDR069C, strain doa4, stronger effect = lower value 1.02 | locus YDR101C, strain arx1, stronger effect = lower value 1.01 | locus YDR137W, strain rgp1, stronger effect = lower value 1.02 | locus YDR150W, strain NUM1, stronger effect = lower value 1.01 | locus YDR159W, strain sac3, stronger effect = lower value 1.07 | locus YDR162C, strain NBP2, stronger effect = lower value 1.01 | locus YDR195W, strain ref2 0.995 | locus YDR297W, strain sur2, stronger effect = lower value 1.03 | locus YDR318W, strain mcm21, stronger effect = lower value 1.02 | locus YDR334W, strain swr1, stronger effect = lower value 1.01 | locus YDR335W, strain msn5, stronger effect = lower value 1.01 | locus YDR388W, stronger effect = lower value 1.03 | locus YDR392W, strain spt3, stronger effect = lower value 1.01 | locus YDR502C, strain sam2, stronger effect = lower value 1.02 | locus YEL003W, strain gim4, stronger effect = lower value 1.02 | locus YEL037C, strain rad23, stronger effect = lower value 1.02 | locus YEL061C, strain CIN8 (second series), stronger effect = lower value 1.03 | locus YEL061C, strain CIN8, stronger effect = lower value 1 | locus YER015W, strain faa2, stronger effect = lower value 1.02 | locus YER016W, strain bim1, stronger effect = lower value 1.01 | locus YER110C, stronger effect = lower value 1.02 | locus YER111C, strain swi4, stronger effect = lower value 1.02 | locus YER155C, strain BEM2 (second series), stronger effect = lower value 1.03 | locus YER155C, strain BEM2, stronger effect = lower value 1.01 | locus YER167W, strain BCK2, stronger effect = lower value 1.01 | locus YFR010W, strain ubp6, stronger effect = lower value 1.03 | locus YGL078C, strain dbp3, stronger effect = lower value 1.01 | locus YGL086W, strain mad1, stronger effect = lower value 1.01 | locus YGL167C, strain pmr1, stronger effect = lower value 1.02 | locus YGL173C, strain kem1, stronger effect = lower value 1.04 | locus YGL227W, strain vid30, stronger effect = lower value 1.04 | locus YGL240W, strain doc1, stronger effect = lower value 1.02 | locus YGL248W, strain PDE1, stronger effect = lower value 1.01 | locus YGL253W, strain hxk2, stronger effect = lower value 1.03 | locus YGR078C, strain PAC10, stronger effect = lower value 1.02 | locus YGR135W, strain pre9, stronger effect = lower value 1.02 | locus YGR229C, strain SMI1, stronger effect = lower value 1.02 | locus YGR252W, strain gcn5, stronger effect = lower value 1.05 | locus YHR013C, strain ard1, stronger effect = lower value 1.03 | locus YHR027C, strain rpn1, stronger effect = lower value 1.03 | locus YHR030C, strain SLT2, stronger effect = lower value 1.01 and 1.07 | locus YHR079C, strain IRE1 (second series), stronger effect = lower value 1.02 | locus YHR079C, strain IRE1, stronger effect = lower value 1.03 | locus YHR094C, strain hxt1, stronger effect = lower value 1.01 | locus YHR129C, strain ARP1, stronger effect = lower value 1.01 | locus YHR142W, strain chs7, stronger effect = lower value 1.04 | locus YHR200W, strain rpn10, stronger effect = lower value 1.01 | locus YIL066C, strain RNR3, stronger effect = lower value 1.02 | locus YIL073C, strain SPO22, stronger effect = lower value 1.08 | locus YIL125W, strain kgd1, stronger effect = lower value 1.01 | locus YIR030C, strain dcg1, stronger effect = lower value 1.01 | locus YJL092W, strain hpr5, stronger effect = lower value 1.02 | locus YJL095W, strain BCK1 (second series), stronger effect = lower value 1.04 | locus YJL095W, strain BCK1, stronger effect = lower value 1.01 and 1.06 | locus YJL115W, strain asf1, stronger effect = lower value 1.02 | locus YJL129C, strain trk1, stronger effect = lower value 1.02 | locus YJL134W, strain LCB3, stronger effect = lower value 1.01 | locus YJL154C, strain vps35, stronger effect = lower value 1.01 | locus YJL164C, strain tpk1, stronger effect = lower value 1.01 | locus YJL166W, strain qcr8, stronger effect = lower value 1.03 | locus YJL168C, strain set2, stronger effect = lower value 1.02 | locus YJL187C, strain SWE1 (second series), stronger effect = lower value 1.01 | locus YJL187C, strain SWE1, stronger effect = lower value 1 | locus YJR043C, strain POL32, stronger effect = lower value 1.03 | locus YJR066W, strain TOR1, stronger effect = lower value 1
